Compounds without any hit were thinned out: in the full panel of roughly 79,000, 15% have a hit. Calls of active or inactive are those of the source. Rule as the data show it: active = growth inhibition above about 70%; inactive = the rest.
Columns and labels:
[1] = NCI Yeast Anticancer Drug Screen. Data for the rad50 strain (AID 155);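 also: 0% = growth of vehicle-only cultures of the same strain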; conditions: S. cerevisiae rad50 strain growth inhibition; at 50.0 µM; stronger effect = higher value
Summary of the method: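 DNA repair mutant yeast, compound exposure, growth read-out; inhibition is taken relative to vehicle.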

[2] = NCI Yeast Anticancer Drug Screen. Data for the mec2-1 strain (AID 157); conditions: S. cerevisiae mec2-1 strain, at 50.0 µM, stronger effect = higher value
Summary of the method: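 Strain: mec2-1 (DNA repair/cell cycle alteration). Compound exposure, then growth measured; inhibition expressed relative to vehicle.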

[3] = NCI Yeast Anticancer Drug Screen. Data for the sgs1 mgt1 strain (AID 161);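 also: 0% = growth of cultures given vehicle only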; conditions: S. cerevisiae sgs1 mgt1 strain, at 50.0 µM, stronger effect = higher value
Summary of the method: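 Genetically altered yeast, compound exposure, growth inhibition relative to vehicle.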

[4] = NCI Yeast Anticancer Drug Screen. Data for the cln2 rad14 strain (AID 165);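 also: 0% = growth equal to vehicle treated cultures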; conditions: S. cerevisiae cln2 rad14 strain, at 50.0 µM, stronger effect = higher value
Summary of the method: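 Compounds are applied to the cln2 rad14 yeast strain, and growth is then compared with that of vehicle-treated cultures to give inhibition.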

[5] = NCI Yeast Anticancer Drug Screen. Data for the bub3 strain (AID 167); conditions: S. cerevisiae bub3 mutant strain, at 50.0 µM, stronger effect = higher value
Summary of the method: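 In this screen, a yeast mutant lacking normal mitotic checkpoint function is challenged with compound. Relative growth versus vehicle gives the inhibition value.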

[6] = NCI Yeast Anticancer Drug Screen. Data for the mlh1 rad18 strain (AID 175); conditions: S. cerevisiae mlh1 rad18 strain growth inhibition; at 50.0 µM; stronger effect = higher value
Summary of the method: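 Read-out is yeast growth inhibition, calculated against vehicle-only controls. The compound was applied to a strain engineered with DNA damage repair alterations.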

Measured: growth inhibition

c1ccc(-c2cc(-c3cc(-c4ccccc4)n[nH]3)[nH]n2)cc1
inactive: [1] -9.95% | [2] -8.15% | [3] -21.4% | [4] -19.2% | [5] -16.6% | [6] -37.1%

Cc1ccc(C(=O)N/N=C/c2ccc(N(C)C)cc2Cl)cc1
inactive: [1] 39.5% | [2] 20.2% | [3] 16.4% | [4] 22.9% | [5] 61% | [6] 21.9%

CC(C)(C)C1CCC2c3c([nH]c4ccccc34)C3C(=O)N(c4ccc(Br)cc4)C(=O)C3C2C1 (configuration not stated)
inactive: [1] 12.8% | [2] 11.8% | [3] 8.05% | [4] -35.6% | [5] 13.8% | [6] 6.15%

COC(=O)C1C(C)C1c1ccc2c(c1)OCO2 (configuration not stated)
inactive: [1] 2.65% | [2] 2.05% | [3] -0.7% | [4] -3.7% | [5] -0.7% | [6] -25.5%

O=[N+]([O-])c1ccc2nc(/C=C(\O)c3ccccc3)c(/C=C(\O)c3ccc(Cl)cc3)nc2c1
inactive: [1] -10.1% | [2] -28.2% | [3] -52.5% | [4] -66.3% | [5] -62.1% | [6] -31.2%

CC1=C(C(=O)Nc2ccccc2C)C(c2ccccc2C)C(C(=O)Nc2ccccc2C)=C(C)N1
inactive: [1] 67.2% | [2] 62.6% | [3] 51.8% | [4] 27.3% | [5] 64.3% | [6] 57.7%

CC1=C(O)c2cn(C)cc2C(=O)C1=O
inactive: [1] 26.1% | [2] 24.9% | [3] 18% | [4] 26.6% | [5] 31.9% | [6] 28.3%

O=C1c2ccccc2C(=O)c2cc(N=Nc3c(O)ccc4ccccc34)ccc21
inactive: [1] 2.05% | [2] 35.9% | [3] -6% | [4] 4.25% | [5] 2.7% | [6] 2.1%

NC1=CCNN1
inactive: [1] 8.7% | [2] -21.9% | [3] 4.1% | [4] 4.1% | [5] 11.3% | [6] 14.4%

NC(N)=NC(N)=Nc1ccc(-c2ccc(N=C(N)N=C(N)N)cc2)cc1
inactive: [1] 0.85% | [2] -0.3% | [3] -0.7% | [4] 6.15% | [5] 7.9% | [6] 13.6%

C#CCNC(=O)ON1C(=O)CCC1=O
inactive: [1] -5.25% | [2] -8.4% | [3] -25.7% | [4] -12.4% | [5] -16.9% | [6] -28.9%

CCN(CC)C(=O)CCn1ccc(=O)[nH]c1=O
inactive: [1] -52.4% | [2] -33.4% | [3] -25.8% | [4] 9.55% | [5] -2.75% | [6] -5.35%

C=CCC1(C)C=C(C)C(=O)C(C)=C1
inactive: [1] -6.05% | [2] -7% | [3] 18.6% | [4] 2.55% | [5] 16.2% | [6] 15.1%

CCN1c2ccccc2CC(C#N)(CCN(C)C)c2ccccc21 (configuration not stated)
inactive: [1] 1.5% | [2] 5.45% | [3] 2.65% | [4] -10.8% | [5] 6.95% | [6] -0.35%

COc1ccc2[nH]cc(CC(N)=O)c2c1
inactive: [1] -25.8% | [2] -28.8% | [3] -39.4% | [4] 12.7% | [5] -41.4% | [6] -19.5%

COc1ccc(C)cc1CC(=O)O
inactive: [1] 7.5% | [2] 3.05% | [3] -21.4% | [4] 4.1% | [5] 6.25% | [6] -9.2%

CCOC(=O)c1cc(NC(C)=O)c(C)n1C
inactive: [1] -5.4% | [2] 8.6% | [3] -3.45% | [4] -26.6% | [5] 11.1% | [6] 16.4%

Cc1ccc(C2(c3ccc(Cl)cc3)c3ccccc3C3=NCCN32)cc1 (configuration not stated)
inactive: [1] 19.9% | [2] 9.15% | [3] 25.6% | [4] 23% | [5] 28.1% | [6] 30.7%

COC(=O)C1=C(C(=O)OC)C23CC4CCC2(C(=O)C1O3)C4(C)C (configuration not stated)
inactive: [1] 36.4% | [2] 18% | [3] 23% | [4] 8.65% | [5] 21.5% | [6] -5.15%

OC1COc2c3ccccc3nn2C1 (configuration not stated)
inactive: [1] -1.35% | [2] 2.85% | [3] 21.7% | [4] 14.5% | [5] 7.8% | [6] 30.1%

N#CN(Cc1ccccc1)Cc1ccccc1
inactive: [1] -1.25% | [2] 23.7% | [3] 7.75% | [4] 0.6% | [5] 10.7% | [6] 4%

CC(=O)Oc1ccc(-c2c3ccccc3cc3c2ccc2ccccc23)cc1
inactive: [1] 1.75% | [2] -10.4% | [3] -9.85% | [4] -5.05% | [5] -2.7% | [6] -28.3%

CCOP(=O)(OCC)C(Cc1cn(S(=O)(=O)c2ccc(C)cc2)cn1)C(=O)O (configuration not stated)
inactive: [1] -14.2% | [2] 12.5% | [3] 5.9% | [4] 16.2% | [5] 21.4% | [6] -17.4%

CCCCCCCCCCn1cnc2c(=O)[nH]c(N)nc21
inactive: [1] 1.85% | [2] 2.75% | [3] 9.7% | [4] -0.25% | [5] 2.8% | [6] -4.85%

Cc1cn(C2CC(NO)C(CO[Si](C)(C)C(C)(C)C)O2)c(=O)[nH]c1=O (configuration not stated)
inactive: [1] -3.75% | [2] -0.25% | [3] -3.45% | [4] -3.9% | [5] -30.4% | [6] -35.7%

C1=C(c2ccccc2)NC2=N[C@H]3CCCC[C@@H]3N2C1c1ccccc1 (some centres not stated)
inactive: [1] 18.9% | [2] 10.4% | [3] 22.8% | [4] -7.55% | [5] 33.8%
active: [6] 91.5%

CCCCCCCC/C=C/CCCCCCCC(=O)OCC(C)(C)N1C(=O)CCC1=O
inactive: [1] -11.2% | [2] -20.4% | [3] -12.6% | [4] -11.2% | [5] -3.45% | [6] -7.3%

Cc1cn(CCCCCCCCCCCCOc2c3occc3cc3ccc(=O)oc23)c(=O)[nH]c1=O
inactive: [1] 20.1% | [2] 4.6% | [3] -3.5% | [4] 23.2% | [5] -2.35% | [6] 19.6%

CN(C)/C=N\c1ncnc2c1ccn2C1OC(CO)C(O)C1O (configuration not stated)
inactive: [1] -2.15% | [2] -5.4% | [3] -10.3% | [4] 10.2% | [5] 3.15% | [6] -4.7%

c1ccc2c(c1)[nH]c1c2ncc2[nH]c3ccccc3c21
inactive: [1] -2.7% | [2] 2.85% | [3] -7.35% | [4] -60.2% | [5] -1.8% | [6] 7.25%

CC(C)(C)c1ccc(OS(=O)(=O)c2ccccc2)c(Cl)c1
inactive: [1] -8.25% | [2] -1.15% | [3] -1.55% | [4] -14.1% | [5] 1.5% | [6] 0.85%

O=C(NCCCCCCNC(=O)c1cc(-c2ccccc2)nc2ccccc12)c1cc(-c2ccccc2)nc2ccccc12
inactive: [1] -33% | [2] -18% | [3] -42.6% | [4] -17.4% | [5] -27.3% | [6] -17.4%

O=Cc1ccc(O)cn1
inactive: [1] -0.65% | [2] 6.25% | [3] -4.4% | [4] -11.9% | [5] 1.75% | [6] -0.75%

Cc1ccccc1NC(=S)N1CCOCC1
inactive: [1] -4.55% | [2] 14.4% | [3] -10.8% | [4] -68.6% | [5] 14.2% | [6] -6.35%

CC(NC(=O)c1ccc(C(C[N+](=O)[O-])SCCC(=O)O)cc1)C(=O)O (configuration not stated)
inactive: [1] 18.9% | [2] 7.2% | [3] 26.2% | [4] 5.55% | [5] -15.9% | [6] 1.2%

COC(=O)CCCCCCCCCCC1C=CCC1 (configuration not stated)
inactive: [1] -3.5% | [2] -23% | [3] 11.4% | [4] 9.8% | [5] -3.45% | [6] 0.5%

O=C1OC(/C=C/c2ccccc2)=NC/1=C\c1ccccc1Cl
inactive: [1] 29.8% | [2] 15.4% | [3] 35% | [4] 21.6% | [5] 17.4% | [6] 20.4%
